Experimental data as given in PubChem BioAssay (Tox21).
“And” between values parts separate entries of the source, which are not always exact repeats. Equal values may be shown once. Inconclusive results are not listed. The source made the active and inactive calls. Unless noted, calls come from the whole dose curve; as a rule, active = well fitted curve in the direction sought with a large enough effect in the repeat runs; inconclusive = weak or mixed curves; inactive = no such curve, though single readings can be large; an effect the other way counts as inactive or inconclusive.

How the values were obtained:
[1] = qHTS assay for small molecules that induce genotoxicity in human embryonic kidney cells expressing luciferase-tagged ATAD5 (AID 651632); note: nearly all actives have a fitted effect of over 15% in size; note: potency is the fitted concentration of half-maximal effect
Outline: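 Test compounds were delivered by pin tool onto HEK293T reporter cells (2,000/well) expressing ATAD5 fused to luciferase. After 16 hr at 37C, 5% CO2, Amplite was added for 30 min at room temperature and luminescence was measured.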

[2] = qHTS assay for small molecule agonists of the p53 signaling pathway - cell viability (AID 651633; calls by dose curve; note: nearly all actives have a fitted effect of over 30% in size; note: potency is the fitted concentration of half-maximal effect)
Outline: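 p53RE-bla cells were treated with compound for 16 hours at 37 C. Cytotoxicity was then measured as CellTiter-Glo luminescence after 30 min at room temperature.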

[3] = qHTS assay for small molecules that induce genotoxicity in human embryonic kidney cells expressing luciferase-tagged ATAD5 - cell viability (AID 651634; calls by dose curve; note: nearly all actives have a fitted effect of over 25% in size; note: potency is the fitted concentration of half-maximal effect)
Outline: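 Quantitative high-throughput format. HEK293T cells expressing ATAD5 fused to luciferase were plated at 2,000 cells/well and treated 15.5 hr with compound versus DMSO. Viability was determined by fluorescent live-cell protease substrate, 30 min at 37C.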

[4] = qHTS assay for small molecule disruptors of the mitochondrial membrane potential - cell viability (AID 720634; calls by dose curve; note: nearly all actives have a fitted effect of over 20% in size; note: potency is the fitted concentration of half-maximal effect)
Outline: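 Same-well counter-screen: following the MMP dye addition, CellTiter-Glo was added to 1 hr compound-treated HepG2 cells and luminescence read after 30 min at room temperature.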

[5] = qHTS assay to test for compound auto fluorescence at 590 nm (red) in HepG2 cells (AID 720674)
Outline: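 HepG2 cells, 2,000 per well in MEM with 10% FBS, attached overnight at 37 C, then got 23 nL compound or DMSO. After 1 hr at 37 C, 5% CO2, red fluorescence was read at 540/590 nm against Rose Bengal sodium as reference.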

[6] = qHTS assay to test for compound auto fluorescence at 535 nm (green) in HepG2 cells (AID 720675)
[7] = qHTS assay to test for compound auto fluorescence at 460 nm (blue) in HEK293 cells (AID 720678)
Outline: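 HEK293 cells (2,000 per well, medium with 10% dialyzed FBS) attached for 4-5 hr at 37C, then received compound and stood overnight at 37C, 5% CO2. Blue fluorescence was read at Ex/Em 405/460 nm and expressed relative to triamterene.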

[8] = qHTS assay to test for compound auto fluorescence at 590 nm (red) in HEK293 cells (AID 720679)
Outline: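 HEK293 cells (2,000/well, medium with 10% dialyzed FBS) attached for 4-5 hr at 37C, received 23 nL compound and were incubated overnight at 37C, 5% CO2. Red fluorescence was then read at 540/590nm Ex/Em, referenced to Rose Bengal sodium.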

[9] = qHTS assay to test for compound auto fluorescence at 535 nm (green) in HEK293 cells (AID 720680)
[10] = qHTS assay to test for compound auto fluorescence at 460 nm (blue) in HEK293 cell free culture (AID 720681)
Outline: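 Compounds were added to cell-free DMEM with 10% FBS and fluorescence read directly. The blue channel used 405 nm excitation and 460 nm emission, with triamterene as the reference fluorophore.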

[11] = qHTS assay to test for compound auto fluorescence at 535 nm (green) in HEK293 cell free culture (AID 720682)
Outline: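 Steps: dispense DMEM/10% FBS into empty wells; pin in compound or DMSO; measure fluorescence at 485/535 nm. Values are fluorescein equivalents.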

[12] = qHTS assay to test for compound auto fluorescence at 590 nm (red) in HEK293 cell free culture (AID 720683)
Outline: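 Cell-free wells of DMEM with 10% FBS received compound, and intrinsic fluorescence was read at excitation/emission 540/590 nm. Values expressed as equivalence to Rose Bengal sodium.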

[13] = qHTS assay to test for compound auto fluorescence at 590 nm (red) in HepG2 cell free culture (AID 720684)
Outline: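 Rose Bengal sodium served as the reference for red signal. Test compounds were dispensed into serum-containing MEM (10% FBS) without cells, and plates were read at 540/590 nm.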

[14] = qHTS assay to test for compound auto fluorescence at 460 nm (blue) in HepG2 cell free culture (AID 720685)
Outline: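 Cell-free plates of MEM plus 10% FBS received 23 nL compound or DMSO vehicle; blue-channel (405/460 nm) intensity scored against triamterene as reference fluorophore.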

[15] = qHTS assay to test for compound auto fluorescence at 535 nm (green) in HepG2 cell free culture (AID 720686)
[16] = qHTS assay to test for compound auto fluorescence at 460 nm (blue) in HepG2 cells (AID 720687)
Outline: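 HepG2 cells in MEM with 10% FBS, attached overnight at 37 C, were exposed to compound or DMSO for 1 hr at 37 C, 5% CO2. Blue fluorescence was read at 405/460 nm, with triamterene as reference fluorophore.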

[17] = molecular target: Glucocorticoid receptor (Homo sapiens) (UniProt P04150); assay: qHTS assay to identify small molecule agonists of the glucocorticoid receptor (GR) signaling pathway (AID 720691; active = well fitted activation curve with a large enough effect in the signal ratio in the repeat runs, not every such curve was filed as active; the % refers to the signal ratio); settings: GR-bla HeLa, beta-lactamase reporter ratio, 18 h; activation: at 62.4 µM (top of the series)
Outline: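 A HeLa cervical cancer line expressing GR and a glucocorticoid response element-driven beta-lactamase gene is treated with compounds for 18 h; LiveBLAzer B/G FRET substrate is then applied and fluorescence read.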

[18] = qHTS assay for small molecule disruptors of the mitochondrial membrane potential (AID 720635); note: potency is the fitted concentration of half-maximal effect
Outline: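 HepG2 cells exposed to compound 1 hr at 37C, then Mito-MPS dye 30 min. Ratio read of aggregate (540/590 nm) versus monomer (490/535 nm) fluorescence.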

[19] = molecular target: Glucocorticoid receptor (Homo sapiens) (UniProt P04150); assay: qHTS assay to identify small molecule antagonists of the glucocorticoid receptor (GR) signaling pathway (AID 720692; active = well fitted inhibition curve with a large enough effect in the signal ratio in the repeat runs, not every such curve was filed as active; the % refers to the signal ratio; note: potency is the fitted concentration of half-maximal effect)
Outline: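 GRE-bla HeLa line, dex-stimulated (5 nM final). Compound exposure 18 h, 37 C. Beta-lactamase FRET read after 2 h RT substrate.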

Measured: Potency

Glucocorticoid receptor (Homo sapiens), sequence (P04150 whole entry, looked up): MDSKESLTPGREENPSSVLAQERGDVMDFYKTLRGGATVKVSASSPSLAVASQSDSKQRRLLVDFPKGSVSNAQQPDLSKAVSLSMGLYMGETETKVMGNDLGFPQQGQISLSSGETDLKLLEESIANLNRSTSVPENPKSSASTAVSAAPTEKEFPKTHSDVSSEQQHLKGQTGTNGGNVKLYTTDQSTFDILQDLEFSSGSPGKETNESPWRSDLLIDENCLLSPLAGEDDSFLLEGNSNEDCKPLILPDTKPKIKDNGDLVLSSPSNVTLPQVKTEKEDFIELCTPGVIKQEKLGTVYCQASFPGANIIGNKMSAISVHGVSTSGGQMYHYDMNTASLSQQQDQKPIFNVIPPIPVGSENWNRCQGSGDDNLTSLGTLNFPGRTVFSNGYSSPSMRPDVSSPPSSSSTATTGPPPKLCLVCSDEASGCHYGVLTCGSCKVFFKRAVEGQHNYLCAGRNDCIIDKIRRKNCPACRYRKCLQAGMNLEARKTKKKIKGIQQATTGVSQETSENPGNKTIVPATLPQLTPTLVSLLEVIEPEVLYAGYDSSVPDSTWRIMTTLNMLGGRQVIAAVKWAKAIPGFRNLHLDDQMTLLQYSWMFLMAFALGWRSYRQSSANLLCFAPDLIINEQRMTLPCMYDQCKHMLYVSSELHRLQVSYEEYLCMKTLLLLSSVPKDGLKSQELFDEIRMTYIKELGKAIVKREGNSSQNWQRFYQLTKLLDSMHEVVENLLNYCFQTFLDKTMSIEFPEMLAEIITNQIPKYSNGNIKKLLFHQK

N[C@@H](Cc1ccc(O)c(O)c1)C(=O)O
not listed: [18] | [19]
inactive: all other assays above

O=[N+]([O-])c1ccc(O)c2ncccc12
active: [2] 26.6 µM | [3] 21.1 µM | [18] 6.68 µM
not listed: [17] | [19]
inactive: all other assays above

CN(C)CCOc1ccc(/C(=C(/CCCl)c2ccccc2)c2ccccc2)cc1
active: [2] 57.2 µM
not listed: [17] | [18] | [19]
inactive: all other assays above

C[C@@H]1C(=O)NC2=Nc3cccc(Cl)c3CN21
not listed: [18] | [19]
inactive: all other assays above

N#Cc1nc(Cl)c(Cl)c(Cl)c1Cl
active: [1] 4.86 µM | [2] 10.9 µM | [3] 4.86 µM | [19] 1.23 µM
not listed: [8] | [17] | [18]
inactive: all other assays above

O=C1CCCCCCCCCCCCCC1
active: [18] 48.6 µM
inactive: all other assays above

CC[C@H](C)C(=O)O[C@H]1CCC=C2C=C[C@H](C)[C@H](CC[C@@H]3C[C@@H](O)CC(=O)O3)[C@H]21
not listed: [17] | [18] | [19]
inactive: all other assays above

O=C(CCCCCCCCc1cccnc1)N1CCC(C=C(c2ccccc2)c2ccccc2)CC1
active: [2] 24.3 µM | [3] 61.1 µM | [4] 19.3 µM | [18] 24.3 µM | [19] 21.9 µM
not listed: [8] | [17]
inactive: all other assays above

Cc1cc(F)ccc1-c1cc(N2CC[C@@H](O)[C@H]2CO)ncc1N(C)C(=O)C(C)(C)c1cc(C(F)(F)F)cc(C(F)(F)F)c1
active: [2] 19 µM | [3] 47.8 µM | [18] 21.4 µM
not listed: [4] | [17] | [19]
inactive: all other assays above

COc1cccc2c1[C@@H]1CN(CCCCn3c(=O)[nH]c4c(sc5ncc(-c6ccccc6)nc54)c3=O)C[C@@H]1CO2
active: [2] 29.8 µM | [3] 26.6 µM | [18] 13.3 µM
not listed: [17] | [19]
inactive: all other assays above

CC(C)c1ccc2sc3ccccc3c(=O)c2c1
active: [1] 4.33 µM | [4] 34.4 µM | [18] 48.6 µM
not listed: [7] | [10] | [14] | [16]
inactive: all other assays above

CO[C@H]1C[C@@H]2CC[C@@H](C)[C@@](O)(O2)C(=O)C(=O)N2CCCC[C@H]2C(=O)O[C@H]([C@H](C)C[C@@H]2CC[C@@H](O)[C@H](OC)C2)CC(=O)[C@H](C)C=C(C)[C@@H](O)[C@@H](OC)C(=O)[C@H](C)C[C@H](C)/C=C/C=CC=C1C
active: [2] 21.1 µM and 23.7 µM | [3] 29.8 µM and 26.6 µM | [18] 17.6 µM and 19.7 µM
not listed: [8] | [17] | [19]
inactive: all other assays above

CCCCCCCCCCCCCCCCC(C(=O)O)C(O)(CC(=O)O)C(=O)O (stereo not given)
active: [2] 29.8 µM
not listed: [17] | [18] | [19]
inactive: all other assays above
